High-throughput results: PubChem, National Center for Advancing Translational Sciences (NCATS)
HT1080 IDH1KD tx = HT-1080 IDH1 knockdown cell toxicity (counter line). HT-1080 IDH1 knockdown viability, ATP luminescence, 48 h. AID 686971. actives 2% (n = 360,000). Potency, µM (highest dose often 46.1 µM), for inactives: at the top dose activity, negative = toxicity, usual class: cytotoxic;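 note: 0% = DMSO wells and -100% = cell-free medium wells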
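Assay cells: HT-1080 with IDH1 knockdown, 750 per well, RPMI/5% FBS. Exposure: 48 h at 37 °C following 2 h pre-incubation. Read: CellTiter-Glo luminescence; fitted concentration-response, curve class assigned.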
HT1080NT lethal = kills 2HG-producing HT-1080-NT fibrosarcoma cells | Potency, µM (series often up to 46.1 µM), for inactives: at the highest dose activity, negative = less viability, actives largely listed as cytotoxic | AID 686970 | HT-1080-NT fibrosarcoma viability, CellTiter-Glo ATP luminescence, 48 h | actives 1.6% (n = 360,000);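 note: NT is the 2HG producing partner of a matched IDH1 knockdown line; 0% = DMSO-treated cells and -100% = media-only wells without cells; nearly all actives have a fitted effect of over 55% in size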
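Toxicity toward the 2HG-producing NT line was scored as %Activity, normalised to DMSO and no-cell wells, from CellTiter-Glo luminescence after 48 hours' treatment.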
KB-V1 cytotox = kills drug-selected multidrug resistant KB-V1 cells; KB-V1 MDR cells viability, CellTiter-Glo, 72 h; Potency, µM (top dose mostly 46.1 µM), most hits filed as cytotoxic; actives 3.4% (n = 400,000); AID 1347076; note: % is set by controls: 0 for no effect and ±100 for the full control effect; nearly all actives have a fitted effect of over 60% in size
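Drug-selected KB-V1 cells, grown in DMEM lacking phenol red with 10% FBS, receive compound titrations; after three days at 37 degrees C, surviving cell ATP is quantified by CellTiter-Glo luminescence and responses normalized and curve-fitted.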
S2 tox = cell viability loss in ATXN counter-screen; actives 0.49% (n = 400,000); S2 cells (HEK-293 line with an ATXN2-luciferase reporter) viability, CellTiter-Fluor protease fluorescence, 24 h; Potency, µM (top dose mostly 56.7 µM), hits mostly cytotoxic; note: nearly all actives have a fitted effect of over 40% in size
KB-3-1 cytotox = KB-3-1 parental cell cytotoxicity; KB-3-1 viability, CellTiter-Glo ATP luminescence, 72 h; Potency, µM (top dose mostly 46.1 µM), actives largely listed as cytotoxic; actives 1.4% (n = 400,000); AID 1347075; note: % is set by controls: 0 for no effect and ±100 for the full control effect; nearly all actives have a fitted effect of over 60% in size
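KB-3-1 cells, DMEM (no phenol red) + 10% FBS; compound by pin transfer, 72 h, 37 °C. Readout: CellTiter-Glo luminescence after 10 min. Data normalized, curve-fitted.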
ATXN2 expr inh = reduces ATXN2 reporter expression in HEK-293 cells; HEK-293 ATXN2-luciferase reporter, luminescence, 24 h; Potency, µM (doses to about 57 µM), for the others: at the highest dose activity change, negative = inhibition, hits mostly inhibitors; actives 0.72% (n = 360,000); note: % is set by controls: 0 for no effect and ±100 for the full control effect; nearly all actives have a fitted effect of over 55% in size
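ATXN2-luciferase reporter cells (luciferase flanked by upstream and downstream ATXN2 gene portions) were treated 24 h at 37 °C with compounds at up to 57 uM. SteadyGlo luminescence gave expression; GF-AFC fluorescence gave viability.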
The depositor's hits bear a star; i = inactive; ? = inconclusive; / = not tested or not shown; ! = not active in a repeat; [ ] = dose if it differs, or a comment. Shown are actives, neighbours in structure and some others; about 6.2% of the full set was active somewhere. Calls come from the whole dose curve; as a rule, active = well fitted curve in the direction sought with a large enough effect; inconclusive = small, poorly fitted or top-dose-only effect, or another doubt; inactive = no such curve, though single readings can be large; an effect the other way counts as inactive or inconclusive. Potency is the fitted concentration of half-maximal effect.

SMILES	HT1080 IDH1KD tx	HT1080NT lethal	KB-V1 cytotox	S2 tox	KB-3-1 cytotox	ATXN2 expr inh
Cc1nc(-c2cccc(NC(=O)c3cccs3)c2)cs1	?	-6%	i	i	i	28%
O=C(C1CCCN(S(=O)(=O)c2cccc3nsnc23)C1)N1CCN(c2ccccc2)CC1 (stereo not drawn)	/	/	i	?	?	?
Cc1ccc(-n2nc(C(=O)c3ccccc3)n3c(=O)c(Cc4ccccc4)nnc23)cc1	-3%	-3%	16µM*	i	i	-12%
Clc1ccc(Cn2ncc3c(NCc4ccccc4)ncnc32)cc1	4.6µM*	5.8µM*	6.5µM*	?	5.2µM*	-24%
CN(C)S(=O)(=O)c1cccc(NC(=O)Cc2ccc(Cl)cc2)c1	2%	3%	21µM*	i	i	-11%
CCCCNC(=S)NNC(=O)CCn1nc(C)c(Br)c1C	1.1µM*	0.89µM*	i	i	i	1%
COc1ccc2c(c1)cc(CNc1ccc(OC)c(OC)c1)c(=O)n2CC(=O)Nc1ccc(F)cc1	/	/	i	?	i	-8%
COc1ccc(-c2noc(Cn3cc(S(=O)(=O)N4CCCC4)ccc3=O)n2)cc1	3%	1%	5.8µM*	i	i	-7%
CC(NC(=O)c1ccco1)c1nnc2n1CCN(Cc1cccc(Cl)c1)CC2 (stereo not drawn)	/	/	/	i	/	/
COC(=O)c1c(NC(=O)CN2CCC3(O)CCCCC3C2c2ccc(F)cc2)sc(C)c1C (stereo not drawn)	-8%	-4%	16µM*	i	i	3%
COc1ccccc1-n1c(-c2ccccc2)c[n+]2c1CCc1ccccc1-2	13µM*	15µM*	i	?	3.3µM*	6.7µM*!
COc1ccccc1N1CCN(C(=O)Cn2cnc3sc(C)c(S(=O)(=O)N4CCC(C)CC4)c3c2=O)CC1	/	/	i	i	i	9%
Cc1ccc2c(C)cc[n+](CCCS(=O)(=O)[O-])c2c1	13%	10%	i	i	i	-2%
CCCCNC(=O)c1nc(-c2cccs2)oc1-c1ccc(Cl)cc1	27%	25%	?	/	i	/
CCC1CN(C(=O)N2CCC(C(=O)O)CC2)c2cc(C)ccc2O1 (stereo not drawn)	/	/	i	i	i	2%
CC(C)C[C@H](NC(=O)OC(C)(C)C)c1nnc(SCc2ccccc2)o1	-22%	-8%	?	i	i	-12%
CCN(CC)CCC(=O)Nc1cccc2c1C(=O)c1ccccc1C2=O	15µM*	18µM*	18µM*	i	?	?
Cc1ccc(-c2csc3ncnc(SCC(N)=O)c23)cc1	-25%	-18%	?	i	i	/
COc1ccc(NC(=O)C2Cc3c(-c4ccc(Cl)cc4)ccnc3O2)cn1 (stereo not drawn)	?	?	?	3.5µM*	i	?
COc1ccc(NC(=O)Cn2c(=O)c3ccccc3n3nncc23)c(OC)c1	/	/	i	i	i	-5%
Cc1ccc(Cl)cc1NC(=O)CN1C(=O)NC2(CCCCCC2)C1=O	-2%	-9%	21µM*	?	i	-5%
O=C(COC(=O)c1c[nH]c2ccccc12)Nc1cccc(F)c1	-7%	2%	i	i	i	-9%
CN(Cc1ccccc1)S(=O)(=O)c1cc(Br)cc2c1N(C(=O)C1CC1)CC2	/	/	i	?	i	-18%
[O-][N+]1=c2ccc(Nc3ccccc3)cc2=NC12CCCCC2	16µM*	?	?	14µM*	?	?
Cc1ccc(S(=O)(=O)c2ncccc2[N+](=O)[O-])cc1	23µM*	9.2µM*	?	5µM*	?	/
Nc1c(C(=O)Nc2ccccc2)c2nc3ccccc3nc2n1CCCN1CCOCC1	18µM*	23µM*	?	i	i	?
CCOC(=O)Nc1cc(=O)c2ccccc2o1	?	8.9µM*	?	i	?	10%
Cc1ccc(N2C(=O)C3C4C=CC(C4)C3C2=O)cc1C (stereo not drawn)	2%	4%	i	i	i	8%
